Experiment in all cases: PBM binding z-score (relative to random genomic background probes); higher = stronger binding; sequences stand for … in GC…GCGATTGACAGCGTAGAATGAAGG
Test [1] concerns PPARg:RXRa DBDmut IVT, anti-RXR (DBD mutation: RXRa K156A/R161A, NR concentration 270 nM, RXRa partner concentration 90 nM). Put shortly: (§1)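 Random background probes are the reference for binding z-scores. These scores derive from regression-normalized fluorescence on custom Agilent 4×180K protein-binding microarrays incubated 1 h with ligand-free nuclear receptor dimers. Binding was detected with antibodies against each partner (one per run).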

The test system of test [2] is PPARg:RXRa IVT, anti-PPARg (NR concentration 270 nM, RXRa partner concentration 90 nM). Put shortly: as §1
Test [3] relates to PPARg DBDmut:RXRa IVT, anti-PPARg (DBD mutation: PPARg1 K132A/R137A, NR concentration 270 nM, RXRa partner concentration 90 nM). Put shortly: as §1
Test [4] concerns PPARg DBDmut IVT, anti-PPARg (DBD mutation: PPARg1 K132A/R137A, NR concentration 270 nM). In a few lines: as §1
For test [5], the system named is PPARg homodimer (NR concentration 180 nM). Put shortly: as §1
The test system of test [6] is PXR:RXRa (NR concentration 270 nM, RXRa partner concentration 90 nM). In a few lines:
as §1

Test [7] relates to PXR homodimer (NR concentration 270 nM). In a few lines:
as §1

Test [8] concerns RARa:RXR (NR concentration 270 nM, RXRa partner concentration 90 nM). In a few lines: as §1
Test [9] deals with RARa homodimer (NR concentration 270 nM). Put shortly:
as §1

Test [10] relates to RARb:RXRa (NR concentration 270 nM, RXRa partner concentration 90 nM). Put shortly:
as §1

The test system of test [11] is RARb homodimer (NR concentration 270 nM). Put shortly:
as §1

Test [12] relates to RARg:RXRa (NR concentration 270 nM, RXRa partner concentration 90 nM). In a few lines:
as §1

The subject of test [13] is RARg homodimer (NR concentration 270 nM). Put shortly:
as §1

Test [14] deals with RXRa DBDmut IVT, anti-RXR (DBD mutation: RXRa K156A/R161A, NR concentration 90 nM). In a few lines:
as §1

Test [15] has as its system RXRa homodimer (NR concentration 180 nM). In a few lines: as §1
The test system of test [16] is THRa:RXRa (NR concentration 90 nM, RXRa partner concentration 90 nM). Put shortly: as §1
Test [17] concerns THRa homodimer (NR concentration 90 nM). Put shortly:
as §1

The subject of test [18] is VDR homodimer (NR concentration 270 nM). In a few lines:
as §1

Regarding GCTTGTAGATCAAGGTTCAGAAAGACTAAGCTAA, the PBM binding z-score in [1] is 1.07; in test [2], 1.53; in test [3], 0.321; in test [4] it was -0.08; in test [5] it was -0.171; in test [6], 0.124. Moreover, the PBM binding z-score in [7] is -0.087; in [8] it was 0.533; in [9] it was -0.997; in test [10], 0.339; in [11] it was 0.239; in test [12], 0.226. The PBM binding z-score in test [13] was 0.173; in test [14] it was 1.09; in test [15] it was 0.62; in test [16] it was -0.139; in test [17], -0.807; in [18], 1.33.

In the case of TGAAAGAGGTTAAAGATCAGGGAACGTGGCGTCG, the PBM binding z-score in [1] is 0.975; in test [2] it was 2; in test [3], 0.776; in test [4], -0.385; in [5], 1.36; in test [6], 2.29. Besides, the PBM binding z-score in test [7] stood at 0.0556; in test [8], 3.68; in test [9], 0.0643; in [10], 2.67; in [11] it was 1.1; in test [12], 2.9. The PBM binding z-score in test [13] was 1.68; in test [14], 0.56; in test [15], 4.19; in test [16], 1.63; in test [17], -0.693; in test [18] it was 0.28.

As to TAACCTAGGTCATTCAGGGGCCAGTATAGAAAGC, the PBM binding z-score in test [1] came to 3.77; in [2] it was 4.77; in test [3], 0.824; in test [4], 0.744; in test [5], 2.96; in test [6], 3.09. Also, the PBM binding z-score is 0.651 in test [7]; 4.06 in test [8]; 0.531 in test [9]; 4.33 in test [10]; 3.95 in test [11]; 6.73 in test [12]. Moreover, the PBM binding z-score in [13] came out at 5.25; in [14], 2.62; in [15], 3.87; in test [16] it was 3.83; in test [17], 1.26; in test [18], 2.58.

Regarding TGAATGAGGTTATAAGATTAGGGAACGTTGCAAA, the PBM binding z-score was found to be 1.08 in [1]; 1.82 in [2]; 0.868 in [3]; 0.168 in test [4]; 0.438 in test [5]; 0.788 in test [6]. In addition, the PBM binding z-score is 0.176 in [7]; 1.31 in test [8]; 0.154 in test [9]; 1.15 in test [10]; 0.24 in test [11]; 1.43 in test [12]. In addition, the PBM binding z-score worked out at 1.01 in [13]; 0.551 in [14]; 1.87 in test [15]; 1.68 in test [16]; 0.15 in test [17]; 0.323 in [18].

AGTCAAAGTTCACTAGGTAGCGTAAGATTCAGCT: the PBM binding z-score was 1.37 in test [1]; 3.4 in [2]; 0.246 in [3]; 0.621 in test [4]; 2.62 in test [5]; 4.12 in [6]. Also, the PBM binding z-score in test [7] is 2.83; in test [8], 3.01; in test [9], 1.33; in [10] it was 4.68; in test [11], 3.47; in test [12], 4.95. The PBM binding z-score was 5.68 in test [13]; 4.01 in test [14]; 3.68 in test [15]; 1.66 in [16]; -0.346 in test [17]; 3.7 in test [18].

In the case of GCTGCTAGGTCAAATGATGGTCAGCTAAAGCTCG, the PBM binding z-score in [1] was 5.24; in test [2] it was 4.16; in test [3], -0.0492; in test [4], -0.751; in [5] it was 1.73; in test [6], 1.82. The PBM binding z-score is -0.505 in [7]; 3.18 in test [8]; -0.123 in test [9]; 4.13 in test [10]; 3.24 in test [11]; 5.08 in [12]. The PBM binding z-score in test [13] was 5.22; in test [14], 1.89; in test [15], 3.09; in test [16], 2.78; in test [17], 0.255; in test [18], -0.00739.

For the sequence CGTCCAAGGTCAGAGAGGTCAGTGAGTGCCGAGT, the PBM binding z-score was 2.89 in test [1]; 3.66 in test [2]; -0.0729 in test [3]; -0.219 in test [4]; 3.93 in [5]; 6.23 in test [6]. For the same sequence, the PBM binding z-score in test [7] stood at 12.6; in test [8], 5.43; in test [9], 2.9; in test [10], 5.37; in test [11] it was 5.29; in test [12], 6.35. Also, the PBM binding z-score in [13] amounted to 7.09; in test [14] it was 3.37; in test [15], 5.51; in [16], 4.37; in test [17], 3.07; in test [18], 6.07.

These data come from the supplement of paper PMC6555819.
